# Measured values from the supplement of paper PMC8728848.
# Shown is part of a subset that was picked to be rich in the strongest signals.
# B1: Gs78B-bfa-542-29-542 (Bacteroides fragilis) (protein)
# chain: SEDINRNPLLPTKEDEKMDGVIYGAYLPNLEKSVIPIGTASESTEPVNRYQIGVNLAGDAWAGYMSPRDNKFNGSKNFTNYFMYENWVNYVYSFMVTDVYSPWMQIKRISQDEGTRNDEIYALAQIIKIAALHRTTDMFGPIPYSQVGKGSFKVAYDSQESVYRSFLKELEEAVQTLDDYSNKSKEVLPAFDIVYNGDVNKWMRFANSLMLRLAIRVRFADAGLAKEYAEKAVKHPAGLINSKELAAQMGKGAGLQMKNPLKVINEEYNDTRMGATIYSYLAGYNDARAAVYFVKNNGFKAVRCGIAKSGDAYNGFTRPNVHEDDPLYWMKASEVCFLKAEGALAGFDMGGSAGDFYNAGIRMSFSENGLDNSSAETYLKDSTRKPANYTDTSNGELSANAPSSITIRWENGATEEEKLERIITQKYLAIFPNGQEAWTEWRRTGYPRQIVVAENKTNSAVLIGNGYDLGGVRRLPYPRTEYEQNGENLHNAISQYLGGVDNAATKVWWDKKSK
# Experiments:
# Experiment in all cases: glycan array binding signal (z-score within array); higher = stronger binding
# Conditions in all cases: glycan notation: IUPAC condensed, linker removed
# [1] = biological target: Fuc(a1-2)Gal(b1-3)GalNAc(a1-3)[Fuc(a1-2)]Gal(b1-4)Glc
# In short: (§1)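 The binding signal is a Z-score computed within each array and averaged over linkers. Arrays of the same protein sequence at different concentrations or buffers were also averaged together. Data originate from 3228 arrays in the Consortium for Functional Glycomics database, kept only where the protein sequence was available.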
# [2] = biological target: Fuc(a1-2)Gal(b1-3)GlcNAc(b1-3)Gal(b1-4)Glc
# In short: as §1
# [3] = biological target: Fuc(a1-2)Gal(b1-3)GlcNAc(b1-3)[Fuc(a1-2)Gal(b1-3)GlcNAc(b1-6)]GalNAc
# In short: as §1
# [4] = biological target: Fuc(a1-2)Gal(b1-4)[Fuc(a1-3)]GlcNAc(b1-3)Gal(b1-4)[Fuc(a1-3)]GlcNAc
# In short: as §1
# [5] = biological target: Fuc(a1-2)[Gal(a1-3)]Gal(b1-3)GlcNAc(b1-6)GalNAc
# In short: as §1
# [6] = biological target: Fuc(a1-2)[Gal(a1-3)]Gal(b1-4)GlcNAc(b1-3)GalNAc
# In short: as §1
# [7] = biological target: Fuc(a1-2)[GalNAc(a1-3)]Gal(b1-4)GlcNAc(b1-3)Gal(b1-4)GlcNAc(b1-3)Gal(b1-4)GlcNAc
# In short: as §1
# [8] = biological target: Fuc(a1-3)[Gal(b1-4)]GlcNAc(b1-2)Man(a1-3)[Fuc(a1-3)[Gal(b1-4)]GlcNAc(b1-2)Man(a1-6)]Man(b1-4)GlcNAc(b1-4)GlcNAc
# In short: as §1
# [9] = biological target: Gal(a1-3)Gal(b1-3)[Fuc(a1-4)]GlcNAc(b1-2)Man(a1-3)[Gal(a1-3)Gal(b1-3)[Fuc(a1-4)]GlcNAc(b1-2)Man(a1-6)]Man(b1-4)GlcNAc(b1-4)GlcNAc
# In short: as §1
# [10] = biological target: Gal(b1-3)GlcNAc(b1-2)Man(a1-3)[Gal(b1-3)GlcNAc(b1-2)Man(a1-6)]Man(b1-4)GlcNAc(b1-4)[Fuc(a1-6)]GlcNAc
# In short: as §1
# [11] = biological target: Gal(b1-3)GlcNAc(b1-3)Gal(b1-4)GlcNAc(b1-2)Man(a1-3)[Gal(b1-3)GlcNAc(b1-3)Gal(b1-4)GlcNAc(b1-2)Man(a1-6)]Man(b1-4)GlcNAc(b1-4)GlcNAc
# In short: as §1
# [12] = biological target: Gal(b1-3)GlcNAc6S
# In short: as §1
# [13] = biological target: Gal(b1-3)[Fuc(a1-4)]GlcNAc(b1-2)Man
# In short: as §1
# [14] = biological target: Gal(b1-4)GlcNAc(b1-2)Man(a1-3)Man(b1-4)GlcNAc(b1-4)GlcNAc
# In short: as §1
# [15] = biological target: Gal(b1-4)GlcNAc(b1-3)Gal(b1-4)GlcNAc
# In short: as §1
# [16] = biological target: Gal(b1-4)GlcNAc(b1-3)Gal(b1-4)GlcNAc(b1-2)Man(a1-3)[Gal(b1-4)GlcNAc(b1-3)Gal(b1-4)GlcNAc(b1-2)Man(a1-6)]Man(b1-4)GlcNAc(b1-4)[Fuc(a1-6)]GlcNAc
# In short: as §1
# [17] = biological target: Gal(b1-4)GlcNAc(b1-3)Gal(b1-4)GlcNAc(b1-2)[Gal(b1-4)GlcNAc(b1-3)Gal(b1-4)GlcNAc(b1-6)]Man(a1-6)[Gal(b1-4)GlcNAc(b1-3)Gal(b1-4)GlcNAc(b1-2)Man(a1-3)]Man(b1-4)GlcNAc(b1-4)[Fuc(a1-6)]GlcNAc
# In short: as §1
# [18] = biological target: Gal(b1-4)GlcNAc(b1-3)Gal(b1-4)GlcNAc(b1-3)Gal(b1-4)GlcNAc(b1-2)Man(a1-3)[Gal(b1-4)GlcNAc(b1-3)Gal(b1-4)GlcNAc(b1-3)Gal(b1-4)GlcNAc(b1-2)Man(a1-6)]Man(b1-4)GlcNAc(b1-4)GlcNAc
# In short: as §1
# [19] = biological target: Gal(b1-4)GlcNAc(b1-3)Gal(b1-4)GlcNAc(b1-3)Gal(b1-4)GlcNAc(b1-2)Man(a1-3)[Gal(b1-4)GlcNAc(b1-3)Gal(b1-4)GlcNAc(b1-3)Gal(b1-4)GlcNAc(b1-2)Man(a1-6)]Man(b1-4)GlcNAc(b1-4)[Fuc(a1-6)]GlcNAc
# In short: as §1
# [20] = biological target: Gal3S(b1-4)Glc6S
# In short: as §1
# [21] = biological target: Gal3S(b1-4)[Fuc(a1-3)]GlcNAc
# In short: as §1
# [22] = biological target: Gal6S(b1-4)Glc
# In short: as §1
# [23] = biological target: Gal6S(b1-4)Glc6S
# In short: as §1
# [24] = biological target: GalNAc(b1-3)Gal
# In short: as §1
# [25] = biological target: GalNAc(b1-3)Gal(a1-4)Gal(b1-4)GlcNAc
# In short: as §1
# [26] = biological target: GalNAc(b1-3)Gal(a1-4)Gal(b1-4)GlcNAc(b1-3)Gal(b1-4)Glc
# In short: as §1
# [27] = biological target: GalNAc(b1-3)GalNAc
# In short: as §1
binder,measurement,setting,value
B1,glycan array binding signal (z-score),[1],0.024
same,glycan array binding signal (z-score),[2],-0.826
same,glycan array binding signal (z-score),[3],0.287
same,glycan array binding signal (z-score),[4],-0.816
same,glycan array binding signal (z-score),[5],2.8
same,glycan array binding signal (z-score),[6],0.185
same,glycan array binding signal (z-score),[7],1.31
same,glycan array binding signal (z-score),[8],1.04
same,glycan array binding signal (z-score),[9],4.3
same,glycan array binding signal (z-score),[10],1.53
same,glycan array binding signal (z-score),[11],-0.404
same,glycan array binding signal (z-score),[12],2.8
same,glycan array binding signal (z-score),[13],-0.693
same,glycan array binding signal (z-score),[14],0.534
same,glycan array binding signal (z-score),[15],-0.463
same,glycan array binding signal (z-score),[16],2.98
same,glycan array binding signal (z-score),[17],3.42
same,glycan array binding signal (z-score),[18],2.01
same,glycan array binding signal (z-score),[19],3.12
same,glycan array binding signal (z-score),[20],-0.778
same,glycan array binding signal (z-score),[21],-0.801
same,glycan array binding signal (z-score),[22],0.825
same,glycan array binding signal (z-score),[23],0.798
same,glycan array binding signal (z-score),[24],-0.448
same,glycan array binding signal (z-score),[25],0.47
same,glycan array binding signal (z-score),[26],1.12
same,glycan array binding signal (z-score),[27],-0.725
